Compound activity deposited in PubChem by National Center for Advancing Translational Sciences (NCATS).
Shown are actives, neighbours in structure and some others; about 2.8% of the full set was active somewhere.
POLB inh = inhibitors of human DNA polymerase beta. AID 485314. Pol beta primer extension/strand displacement, fluorescence kinetic. Potency, µM (titrated, usually from 114 µM), for inactives: top-dose activity change, negative = inhibition, hits mostly inhibitors. actives 1.3% (n = 340,000); further: potency means the concentration at half of the fitted maximal effect; on the % scale 0 is the no-effect control and ±100 the full control effect
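Human Pol beta at 10 nM; strand-displacement substrate 50 nM final. Compound exposure 15 min at room temperature before start, reaction 10 min at room temperature.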
WRN inhibitor = blocks human WRN helicase. actives 0.46% (n = 360,000). Q14191. Potency, µM (top dose mostly 114 µM), inactives show top-dose activity change, negative = inhibition, actives largely listed as inhibitors. WRN helicase unwinding, fluorescent forked duplex, kinetic; further: potency means the concentration at half of the fitted maximal effect; on the % scale 0 is the no-effect control and ±100 the full control effect; nearly all actives have a fitted effect of over 55% in size
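WRN at 20 nM final preincubated with compound 15 min at room temperature; reaction started with 100 nM fluorophore/quencher forked duplex oligonucleotide and 2 mM ATP final. Unwinding followed kinetically by red fluorescence (ex 525, em 598 nm).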
POLI inh = DNA polymerase iota (human) inhibition | Q9UNA4 | Pol iota fluorescent replication assay, 10 min | Potency, µM (doses to about 115 µM), without a hit: top-dose activity, negative = inhibition, actives largely listed as inhibitors | actives 1% (n = 390,000); further: potency means the concentration at half of the fitted maximal effect
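Fluorescent replication assay read twice, at 0 min and 10 min after adding 50 nM (final) substrate. Enzyme (10 nM) and compounds were first incubated 15 min at room temperature; enzyme-free buffer wells were negative controls.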
POLK inh = DNA polymerase kappa (human) inhibition. purified Pol kappa, fluorescent DNA synthesis assay, 10 min. Potency, µM (doses to about 107 µM), for inactives: at the top dose activity, negative = inhibition, hits mostly inhibitors. actives 0.53% (n = 400,000). Q9UBT6; further: potency means the concentration at half of the fitted maximal effect; on the % scale 0 is the no-effect control and ±100 the full control effect
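Inhibition of 10 nM Pol kappa is measured by a fluorescent read-out at 0 and 10 min following addition of 50 nM substrate (final), with a 15-min room-temperature compound preincubation.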
PI5P4K alpha inh = PI5P4K alpha (human) kinase inhibition; P48426; PI5P4Kalpha enzyme, ADP-Glo luminescence, 60 min; active compounds read low; max response, %; actives 1.2% (n = 330,000); AID 652105; active means max response of -50% or lower; inconclusive means between -30% and -50%; inactive means -30% or higher; further: value at the top dose of about 77 µM; on the % scale 0 is the no-effect control and ±100 the full control effect
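PI5P4Kalpha ADP-Glo assay; 5 microM ATP final; 60 min RT reaction; HEPES pH 7.4/EGTA/CHAPS, 5% DMSO; controls lacking substrate or enzyme; luminescent end-point.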
POLH inh = DNA polymerase eta (human) inhibition. Potency, µM (titrated, usually from 114 µM), without a hit: top-dose activity change, negative = inhibition, hits mostly inhibitors. actives 1.2% (n = 390,000). Q9Y253. recombinant Pol eta, fluorescent DNA replication assay; further: potency means the concentration at half of the fitted maximal effect; on the % scale 0 is the no-effect control and ±100 the full control effect
Target sequence (Q9Y253 whole entry, looked up): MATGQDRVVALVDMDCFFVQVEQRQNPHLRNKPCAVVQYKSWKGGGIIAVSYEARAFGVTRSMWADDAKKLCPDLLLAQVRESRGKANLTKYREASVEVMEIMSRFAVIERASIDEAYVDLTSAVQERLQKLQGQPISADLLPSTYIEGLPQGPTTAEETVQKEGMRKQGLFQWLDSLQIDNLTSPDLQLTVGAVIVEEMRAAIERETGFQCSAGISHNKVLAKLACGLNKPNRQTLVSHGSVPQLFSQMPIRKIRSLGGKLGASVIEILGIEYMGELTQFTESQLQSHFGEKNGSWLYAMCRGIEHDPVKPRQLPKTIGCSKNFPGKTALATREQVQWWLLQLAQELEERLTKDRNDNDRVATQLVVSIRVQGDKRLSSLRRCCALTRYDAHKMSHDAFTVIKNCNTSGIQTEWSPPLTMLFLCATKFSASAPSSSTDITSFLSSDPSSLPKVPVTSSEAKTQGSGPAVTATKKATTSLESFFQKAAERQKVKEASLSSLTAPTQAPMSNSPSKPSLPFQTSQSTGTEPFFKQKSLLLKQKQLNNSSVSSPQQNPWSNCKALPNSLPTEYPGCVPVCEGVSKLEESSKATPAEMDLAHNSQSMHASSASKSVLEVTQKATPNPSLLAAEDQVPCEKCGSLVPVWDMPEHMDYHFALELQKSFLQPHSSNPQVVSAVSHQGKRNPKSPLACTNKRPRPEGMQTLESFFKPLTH
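Pol eta at 10 nM preincubated with compounds 15 min at room temperature; reaction started with fluorescent substrate (50 nM final) and read kinetically at 0 and 10 min.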
Active calls of the source: *; ? = inconclusive; · = not tested or not shown; ! = a repeat was not active; [ ] = another dose, or the depositor's remark. Unless noted, the call rests on the fitted dose curve; in most records, active means well fitted curve in the direction sought with a large enough effect; inconclusive means small, poorly fitted or top-dose-only effect, or another doubt; inactive means no such curve, though single readings can be large; an effect the other way counts as inactive or inconclusive.

SMILES | POLB inh | WRN inhibitor | POLI inh | POLK inh | PI5P4K alpha inh | POLH inh
Cc1ccc(NC(=O)Cn2c(=O)n(Cc3ccccc3)c(=O)c3c(C)c(C)sc32)c(C)c1 | 15.2% | · | ? | -16.1% | · | ·
COc1ccc(-c2nn(-c3ccccc3)cc2C(=O)Nc2cccc(C(=O)O)c2)cc1[N+](=O)[O-] | 35.5µM* | ? | -16.8% | -26.1% | ? | -11.8%
O=C(O)C(Cc1ccccc1)N1C(=O)/C(=C/c2ccccc2)SC1=S (stereo unspecified) | 1.6% | 1.1% | 2.2% | 2.5% | -0.5 | -20.6%
CCOc1ccc(N2CC(NC(=O)CCc3ccccc3)CC2=O)cc1 (stereo unspecified) | 86.8% | · | 13.0% | -8.9%[60.1 µM] | · | -12.0%
O=C(/C=C/c1ccco1)Nc1ccc(F)cc1 | 31.6µM* | · | ? | -2.3%[60.1 µM] | · | ·
O=C(CSc1nnc(-c2ccco2)o1)c1ccc(F)c(F)c1 | -2.2% | -2.6% | 17.6% | -1.2% | · | -17.6%
O=Cc1ccc(-c2c(-c3ccccc3)oc3c2C(OCCCCO)CCC3)o1 (stereo unspecified) | · | -5.8% | · | · | -5.3 | ·
O=c1[nH]c(/C=C\c2ccc(O)cc2)nc(O)c1[N+](=O)[O-] | -22.0% | -17.9%[11.6 µM] | -26.9% | -12.9% | -89.4* | ?
CCCCN(CC)CCNC(=O)c1cc2c(-c3ccc(Cl)cc3)nn(C)c2s1 | 3.16µM* | 88.2% | ? | -12.6% | 8.3 | -8.2%
O=C1C(=O)C(c2cc(O)c(O)c(O)c2)Oc2cc(O)cc(O)c21 (stereo unspecified) | · | · | 1.41µM* | 1.26µM* | · | ·
CC(=O)c1ccc(NC(=O)c2sc(-n3nc(C)c(Cc4ccc5c(c4)OCO5)c3C)nc2C)cc1 | 7.5% | · | -21.7% | 5.9% | · | 18.4%
CCc1ccc(NC(=O)CSc2nc3c(sc4ccccc43)c(=O)n2CCCOC(C)C)cc1 | -0.5% | · | 17.5% | -0.7%[60.1 µM] | · | -7.6%
CC(C)Oc1ccc(N2CC(C(=O)NC3=NCCS3)CC2=O)cc1 (stereo unspecified) | 14.1% | 13.4% | -7.1% | 2.4% | 3.2 | -1.4%
Cc1ccc(C(=O)OCC(=O)N(C)c2c(N)n(Cc3ccccc3)c(=O)[nH]c2=O)s1 | · | -4.8% | 41.1% | 3.9% | -3.2 | ?
CCOc1cc(/C=C/c2cccc[n+]2C)ccc1OCC(=O)Nc1ccc(C)cc1 | 12.6µM* | 0.1% | ? | ? | 9.7 | -19.7%
CCCCCCCCCCCCCCCC(C)C1=NCCN1 (stereo unspecified) | · | · | 1.5% | -1.6% | · | ·
Cc1scc(C(=O)NNC(=S)NC(C)c2ccccc2)c1C (stereo unspecified) | -14.2% | 11.2% | -8.8% | -8.0% | -1.7 | -12.3%
Cc1onc(-c2ccccc2)c1C(=O)NC1CCC(C)CC1 (stereo unspecified) | · | 5.0% | 27.8% | 1.2% | 1.7 | -7.1%
CCOc1ccccc1NC(=O)N1CCc2c(sc(C)c2CC)C1c1ccccc1 (stereo unspecified) | 18.6% | · | 12.0% | -5.6%[60.1 µM] | · | -17.0%
Cc1cc(C)c2c(N)c(C(=O)Nc3nccs3)sc2n1 | 39.8µM* | -32.8% | 4.5% | -20.8% | -19.3 | ?
COC(=O)N[C@@H]1C[C@H]2[C@@H]3CC[C@H]4C[C@@H](OC)CC[C@]4(C)[C@H]3CC[C@@]12C | · | 0.4% | 14.0% | -15.3% | 15.9 | -15.6%
Cn1ccc(=S)c2ccccc21 | -7.5% | ? | 16.7% | 3.0% | -73.1* | 6.4%
CC1(c2nnnn2-c2ccc3c(c2)OCCO3)CCC(=O)N1CCCn1ccnc1 (stereo unspecified) | · | -1.2% | · | · | 0.8 | ·
Cc1ccc(-c2csc3ncnc(OCC(=O)NC(=O)NCc4ccco4)c23)cc1 | 39.8µM* | -10.0%[57.1 µM] | ? | -31.6% | · | 79.4µM*
Cc1csc(NC(=O)COCC(=O)O)c1-c1nc2ccccc2s1 | -0.1% | -1.1%[11.6 µM] | ? | 1.2% | -4.3 | -14.1%
SMILES | POLB inh | WRN inhibitor | POLI inh | POLK inh | PI5P4K alpha inh | POLH inh
CNC(=S)Nc1cc(C)ccc1OC(F)F | 7.1% | -3.4% | 26.1% | 0.9% | 4.7 | -2.5%
Cc1cc(O)c(C(=O)/C=C/c2ccc(C(C)C)cc2)c(=O)o1 | 3.6% | -29.9% | -7.8% | -19.3% | -62.7* | -13.0%
O=C1/C(=C/c2ccc(O)c(O)c2)Oc2ccccc21 | · | · | · | 13.4µM* | · | ·
CC1=NN(c2ccc(Cl)c(C(=O)O)c2)C(=O)C1 | ? | ? | 1.12µM* | -41.8% | -17.4 | 22.4µM*
Cc1cc(C)nc(Sc2ccc([N+](=O)[O-])cc2[N+](=O)[O-])n1 | 12.4% | -28.1% | 4.1% | -10.1% | 46.8 | ?
O=C(NNC(=O)c1ccc(Br)s1)NC1CCCCC1 | 22.4µM* | ? | 18.7% | -16.4% | -3.6 | -9.6%
CCOc1ccc(-c2nnc(SCC(=O)c3ccc(Br)cc3)n2-c2ccccc2)cc1 | -14.9% | · | ? | -22.3% | · | -6.4%
O=C(/C=C/c1ccco1)NCc1ccc2c(c1)OCO2 | 20µM* | -1.6% | 5.9% | -1.3% | -16.7 | -6.9%
Cc1c(Cl)cccc1Nc1n[nH]c(=S)s1 | · | -12.0% | -24.8% | -0.4% | -88.0* | -11.5%
CCCC(=O)Nc1nnc(SCC(=O)NCc2ccco2)s1 | ? | -7.9% | 68.8% | -8.2% | -11.4 | -7.6%
COc1cccc(NC(=O)Cn2nc(C)c3c(C)n(-c4ccccc4)nc3c2=O)c1 | 7.2% | · | 89.1µM* | -13.5%[60.1 µM] | · | -4.6%
COc1ccc(-c2c[n+]3c4n2CCCCC4=C(c2ccccc2)C3)cc1 | 11.2µM* | -2.3% | 8.6% | -6.3% | -23.1 | -0.2%
CCCCCCc1nc(C(N)=O)c2[nH]c(=O)n(-c3ccc(OCC)cc3)c2n1 | 1.2% | -4.6% | 26.5% | -5.8% | 10.0 | -13.9%
COc1ccc(OC)c(C2CC(=O)c3c([nH]c(C(=O)OCC4CCCCC4)c3C)C2)c1 (stereo unspecified) | -0.2% | · | 37.1% | -1.6% | · | -1.7%
CCOC(=O)C1=C(O)/C(=C/c2cn(CC(=O)NCC3CCCO3)c3ccccc23)SC1=Nc1ccc(C)cc1 (stereo unspecified) | · | -13.7% | ? | -18.2% | -0.4 | 14.1µM*
COc1ccc2c(c1)c(=O)oc1cc3oc(C)c(C)c3cc12 | 25.1µM* | · | · | · | · | ·
O=c1[nH]c(O)c(/C=C2\C=Nc3ccc(Br)cc32)[nH]1 | 20µM* | -11.8% | 26.4% | -13.0% | ? | ?
COc1cccc(/C=N/Nc2ncnc3c2[nH]c2ccc(C)cc23)c1OC | ? | ? | 12.6µM* | ? | -18.4 | ?
COc1ccc(N(C(=O)COc2ccccc2OC)S(=O)(=O)c2ccc(Cl)cc2)cc1 | -25.6% | · | -0.1% | -5.7% | · | -4.9%
Cc1ccc2oc(C(=O)Nc3cccc(Cl)c3)cc(=O)c2c1 | 6.4% | · | ? | ? | · | -5.7%
CSc1cccc(NC(=O)COC(=O)C2CCN(S(=O)(=O)c3ccccc3)CC2)c1 | · | -5.8% | ? | -2.8% | 1.2 | 0.9%
CCc1ccccc1N(c1nc(-c2ccc(OC)c(OC)c2)no1)c1nc(-c2ccc(OC)c(OC)c2)no1 | 36.1% | · | 7.6% | -4.6% | · | -12.3%
